Source: ChEMBL document CHEMBL1157539, “Thousands of chemical starting points for antimalarial lead identification” (Nature, 2010)

Legend:
Type in all cases: functional
Plasmodium falciparum [1] = experiment: GSK_TCMDC: Inhibition of Plasmodium falciparum 3D7 in whole red blood cells, using parasite LDH activity as an index of growth. Test compounds present at 2uM
Plasmodium falciparum [2] = experiment: GSK_TCMDC: Inhibition of Plasmodium falciparum Dd2 in whole red blood cells, using parasite LDH activity as an index of growth. Test compounds present at 2uM
HepG2 = experiment: GSK_TCMDC: Percent inhibition of human HepG2 cell line. Test compounds present at 10uM.

| Structure (SMILES) | Inhibition (Plasmodium falciparum [1]) | Inhibition (Plasmodium falciparum [2]) | Inhibition (HepG2) |
| --- | --- | --- | --- |
| Cc1nc(-c2ccc3c(c2)CCN(CCC2CCC(NC(=O)c4cc5cccc(Cl)c5[nH]4)CC2)CC3)no1.Cl (stereo not drawn) | 100% | 46% | 36% |
| COc1ccc2ccccc2c1C=NNc1ccnc2cc(Cl)ccc12 | 100% | 94% | 20% |
| CC1(C)N=C(N)N=C(N)N1c1ccc(Br)cc1.Cl | 94% | 4% | 52% |
| CC(=NNC(S)=NC(C)(C)C)c1ccccn1 | 99% | 100% | 63% |
| CC(C)N1CCN(C(=O)c2ccc(CNCCCN3CCN(c4ccccc4C(F)(F)F)CC3)s2)CC1.Cl | 98% | 42% | 32% |
| CCc1cccc2c(C#N)cn(CC(=O)Nc3ccc(OC)cc3)c12 | 97% | 76% | 0% |
| Cc1cc(N2CCCC2=O)ccc1-c1ccc(C(=O)N2CCC(Oc3cccc(Cl)c3)CC2)cc1 | 99% | 98% | 34% |
| COc1ccc(N2CCN(CCCCNC(=O)c3ccc(NC(=O)c4cc(Cl)cc(Cl)c4)cc3)CC2)c(OC)c1.Cl | 100% | 84% | 21% |
| CC(C)c1ccc2oc(-c3ccc(NC(=O)c4ccc([N+](=O)[O-])o4)cc3)nc2c1 | 100% | 95% | 99% |
| CCCCCCCc1c(C)nc2ccccc2c1O | 98% | 96% | 0% |
| O=S(=O)(c1c(Cl)cc(Cl)cc1Cl)N1CCCCC(c2ccc(C(F)(F)F)cc2)=N1 | 98% | 99% | 6% |
